The results in this text go back to PubChem BioAssay (EPA / NIEHS).

Each structure is given as a SMILES string. Records with an inconclusive call do not appear. Activity calls are given as the source filed them. The calls were made as follows: active = hit-call score of the fitted dose curve at least 0.9, where 1 is the maximum; inconclusive = response in the unintended direction; inactive = score below 0.9.

This assay can be described thus: ACEA_AR_agonist_AUC_viability: ACEA Biosciences xCELLigence Real-Time Cell Analysis on Androgen Receptor Agonism for Viability (AID 2283775).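 As to AC50: viability read 80 hours after compound addition.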 On the procedure: ACEA_AR_agonist is a cell-based, single-readout assay that uses 22Rv1, a human prostate cancer cell line, with measurements taken at 80 hours after chemical dosing in a 384-well plate, although TO5 and TO6 (mc0.srcf) used a 96-well plate. Differences in plate size can be ignored given data normalization.ACEA_AR_80hr is one of two assay component(s) measured or calculated from the ACEA_AR assay. It is designed to make measurements of real-time cell-growth kinetics, a form of growth reporter, as detected with electrical impedance signals by Real-Time Cell Electrode Sensor (RT-CES) technology.Data from the assay component ACEA_AR_AUC_viability was analyzed in the positive analysis fitting direction relative to DMSO as the negative control and baseline of activity. Using a type of growth reporter, loss-of-signal activity can be used to understand changes in the viability. Furthermore, this assay endpoint can be referred to as a secondary readout, because this assay has produced multiple assay endpoints where this one serves a viability function. To generalize the intended target to other relatable targets, this assay endpoint is annotated to the cell cycle intended target family, where the subfamily is cytotoxicity.
The xCELLigence system Multi-E-Plate stations were used to measure the time-dependent response to chemicals. Each compound was tested in an eight-point, 1:4 serial dilution series starting at a maximum final concentration of 100 uM. A maximum starting concentration of 0.5% DMSO was present in the 100 uM chemical samples and was diluted along with the test article dilution series. The screen was performed in biological duplicate using two separate, 96-well, E-Plates 96 for each dilution series (n = 2). Positive controls (MG132 and testosterone) and a negative control (assay media) were tested in quadruplicate on each testing plate. Then, 0.5% and 0.125% DMSO were tested in duplicates in each plate to serve as solvent controls for the 2 highest concentrations of testing compounds: 100 uM and 25 uM. Reference compounds were tested with 8 concentrations with 1:5 serial dilutions. All screening was carried out by ACEA Biosciences, Inc. (San Diego, CA). 22Rv1 cells purchased from ATCC were maintained in media supplemented with 10% fetal bovine serum (FBS). Before screening, 22Rv1 cells were preconditioned in assay medium. Cells were then detached and seeded in E-Plates 96 in assay medium. After overnight monitoring of growth once every hour, compounds were added to […] cells and remained in the medium until the end of the experiment. Cellular responses were then recorded once every 5 min for the first 5 h, and once every hour for an additional 100 h.
`CCOc1cccc(C2(N3CCN(c4ccccc4)CC3)CCC(C)CC2)c1` (stereo not given): the outcome was inactive.

`Clc1ccc(C(c2ccc(Cl)cc2)C(Cl)(Cl)Cl)cc1`: the concentration at half-maximal activity (AC50) was 8.63 µM (active).

On to `C=CCc1ccc2c(c1)OCO2`, for which the result was inactive.

As for `CCCSC(=O)N(CCC)CCC`, the compound was classed as inactive.

Take `CCC[CH2][Sn]([Cl])([CH2]CCC)[CH2]CCC`: the half-maximal activity concentration (AC50) is 0.567 µM (active).

With `CC(C)COC(=O)c1ccccc1C(=O)OCC(C)C`, the AC50 was 74.9 µM (active).

On to `O=[N+]([O-])C(Br)(CO)CO`, for which the concentration at half-maximal activity (AC50) was 29.5 µM (active).

On to `CN(C)c1ccc(C(=O)c2ccc(N(C)C)cc2)cc1`, for which the AC50 was 9.27 µM (active).

On to `O=C1CCCO1`, for which the call was inactive.

Take `OCCCBr`: the result was inactive.

Turning to `CC(C)N(Cc1ccccc1)C(=O)C(C)(C)C`, the compound was called inactive.

`C[N+](C)(C)CC1CO1` (stereo not given): the outcome was inactive.

Consider `Cc1cc(N=Nc2ccccc2C)ccc1N`, for which the AC50 is 66.1 µM (active).

In the case of `COc1cc(C=O)cc2c1[C@H](COC(N)=O)[C@]1(OC(C)=O)ON2C[C@H]2[C@@H]1N2C(C)=O`, the AC50 was 0.0199 µM (active).

In the case of `CC(C)(C)C(O)(CCc1ccc(Cl)cc1)Cn1cncn1` (stereo not given), the half-maximal activity concentration (AC50) was 87 µM (active).

Consider `Nc1ccc(N=Nc2ccccc2)cc1`, for which the AC50 was 50 µM (active).

Turning to `O=C(Oc1ccc(Br)cc1)N1CCN2CCC1CC2`, the AC50 is 72.1 µM (active).

With `CC(O)CCO` (stereo not given), the call was inactive.

Turning to `ClCCOCCCl`, the outcome was inactive.

With `CCCCCCCCn1sccc1=O`, the AC50 is 18.5 µM (active).

For the compound `CNC(=O)Oc1cccc2c1OC(C)(C)C2`, the compound was classed as inactive.

With `Clc1ccc(C(c2ccc(Cl)cc2)C(Cl)Cl)cc1`, the half-maximal activity concentration (AC50) is 21.3 µM (active).

Consider `[O-][Cl+]O`, for which the compound was called inactive.

For `N#CC(Br)(Br)C(N)=O`, the call was inactive.

On to `Nc1ccc([N+](=O)[O-])cc1`, for which the AC50 is 16.1 µM (active).

Regarding `O=C(Nc1ccccc1)c1ccccc1I`, the compound was classed as inactive.

Take `Brc1ccc(Oc2ccccc2)cc1`: the call was inactive.

For the compound `CCCCOC(=O)c1ccccc1C(=O)OCc1ccccc1`, the half-maximal activity concentration (AC50) is 50 µM (active).

Consider `ClC1=C(Cl)C2(Cl)C3C(Cl)C=CC3C1(Cl)C2(Cl)Cl` (stereo not given), for which the AC50 is 25 µM (active).

For the compound `CN(C)c1ccccc1`, the compound was classed as inactive.

With `c1ccc2c(c1)oc1ccccc12`, the result was inactive.

For the compound `Nc1ccc(Oc2ccc(N)cc2)cc1`, the compound was classed as inactive.

With `CCCCCOC(=O)c1ccccc1C(=O)OCCCCC`, the half-maximal activity concentration (AC50) is 30 µM (active).

As for `O=[N+]([O-])c1ccc(Oc2ccc(Cl)cc2Cl)cc1`, the AC50 is 84.9 µM (active).

Take `CC(C)(C)OOC(=O)c1ccccc1`: the compound was called inactive.

Take `Nc1cc(Cl)cc(C(=O)O)c1Cl`: the call was inactive.

As for `COC(=O)Nc1nc2ccccc2[nH]1`, the half-maximal activity concentration (AC50) was 50 µM (active).

As for `CO[C@@H]1[C@H](OC(=O)NC(=O)CCl)CC[C@]2(CO2)[C@H]1[C@@]1(C)O[C@@H]1CC=C(C)C`, the AC50 was 0.00152 µM (active).

Consider `Cn1cc(-c2ccccc2)c(=O)c(-c2cccc(C(F)(F)F)c2)c1`, for which the AC50 is 50 µM (active).

Regarding `COP(=S)(OC)SCN1C(=O)c2ccccc2C1=O`, the concentration at half-maximal activity (AC50) is 79.7 µM (active).
